# Data taken from ChEMBL document CHEMBL3988442, “University of Dundee, Small-Polar-MMV Screening Library” (2021).
# The campaign covered roughly 48,000 compounds. About 13,000 (27%) showed an effect of 50% or more. Some of the results follow.
# Tested on: Wolbachia pipientis
# Assay: Anti-Wolbachia Cell-Based Screen
# Format: functional
# Parameters: scale not given: in the data most compounds retested in dose-response had high values
# Settings: 5 µM
row,Structure (SMILES),Percent Effect [%]
1,O=C(c1cn(Cc2ccc(Cl)cc2)nn1)N1CCCO1,-12.44
2,NC(=O)C1CCCN1c1cc(N2CCc3ccccc3C2)ncn1 (configuration not stated),-10.01
3,O=C(Nc1ccc2scnc2c1)N1CCN([C@H]2CCCC[C@@H]2O)CC1,-4.588
4,c1cnc(N2CCCC(c3csc(Nc4cnccn4)n3)C2)nc1 (configuration not stated),106
5,O=C(NC1CC(=O)N(C2Cc3ccccc3C2)C1)c1cnccn1 (configuration not stated),-14.57
6,Cc1nc(C2CCCN2CC(=O)Nc2c(C)nn(C)c2C)no1 (configuration not stated),-17.15
7,CCC(=O)N1CCC(c2nnc(Cn3cncn3)n2C2CC2)CC1,-3.377
8,Cc1nc(N2CCCC2)nc2c1CCN(Cc1ccoc1)CC2.O=C(O)C(F)(F)F,6.139
9,CC(C)COCCC(=O)NS(=O)(=O)c1ccc(Cl)s1,13.2
10,Nc1cc(-c2cc(O)cc(C(=O)O)c2)c2cc[nH]c2n1,-2.921
11,O=C(N1CCCC(n2cncn2)C1)C1(c2cccc(F)c2)CC1 (configuration not stated),123
12,Cn1nc(CN2CCCC2)c2c1CN(CC1CC1)CC2.O=C(O)C(F)(F)F.O=C(O)C(F)(F)F,104.5
13,CC(C)N1CCCC2(CCN(C(=O)CCCn3cccn3)C2)C1=O (configuration not stated),-14.27
14,Cc1noc(C)c1CNC(=O)N1CCCC(C)CC1 (configuration not stated),-2.86
15,O=C(CCCn1cncn1)N1CCCC1c1nc(-c2ccccc2)no1 (configuration not stated),16.9
16,Cc1nc(N)ncc1C(=O)N1CCCC1(C)C(=O)N(C)C (configuration not stated),88.37
17,Cc1cccc(CN2CCC3(CCCN(Cc4cnn(C)c4)C3)C2=O)n1 (configuration not stated),94.18
18,O=C(O)C(F)(F)F.O=C(O)C(F)(F)F.c1cc(CN2CC[C@H]3CO[C@H](CN4CCOCC4)[C@H]3C2)cs1,117.2
19,Cc1nccn1C1CCCN(C(=O)c2ccc3nnc(C)n3c2)C1 (configuration not stated),98.33
20,CC(C)Oc1cccc(C(=O)C2CCCN(S(=O)(=O)C(C)C)C2)c1 (configuration not stated),1.86
21,Cc1cccc(CNCC2COC3(CCCCC3)O2)c1C (configuration not stated),5.002
22,CCC1CN(c2cnn(-c3ccccc3)c(=O)c2Cl)CCO1 (configuration not stated),4.552
23,Cc1nc(C2CCCN(C(=O)c3ccc(N4CCCC4)nc3)C2)no1 (configuration not stated),-0.5946
24,Cc1cc(NC2CCN(Cc3ccccn3)CC2)n2nc(C)c(C)c2n1,3.019
25,COCC1c2nnn(CC3CC3)c2CCN1C(=O)c1cccc(F)c1 (configuration not stated),-7.214
26,CC(C)c1nc(N2CC[C@@H](N(C)CCc3ccccn3)[C@H](O)C2)no1,-7.34

row,Structure (SMILES),Percent Effect [%]
1,O=C(c1cc(C2CC2)[nH]n1)N1CCN(Cc2ccc3c(c2)OCO3)CC1,118.4
2,CCNc1cc2c(nn1)CCN(C(=O)Cc1c(C)nn(C)c1C)C2,126.1
3,O=C(c1ccc2[nH]ccc2c1)N1CCCCC1c1nc[nH]n1 (configuration not stated),5.747
4,CC(C)NC(=O)N1CCC2(CC1)CCn1c(C3CC3)cnc12,5.233
5,O=C(c1cccn1Cc1cccs1)N1CCN(C2CC2)CC1,5.207
6,Cc1nc(CNC(=O)NC2CCN(c3ncccn3)CC2)cs1,78.89
7,COc1ccc2c(c1)CCCN(C(C)C(=O)N1CCCC1)C2 (configuration not stated),19.28
8,O=C1COC2(CCN(Cc3ccco3)CC2)CN1Cc1cccnc1,107.7
9,CC(C)S(=O)(=O)N1CCCC(c2nccn2Cc2cccnc2)C1 (configuration not stated),-1.301
10,O=C(c1ccc2nccn2c1)N(CCO)Cc1ccccc1F,-19.18
11,CC(=O)NCCCNCc1cc(F)ccc1Br,10.59
12,O=C(NCC1CC(=O)N(CCc2ccccc2)C1)c1ccon1 (configuration not stated),4.92
13,O=C(CN1CCN(c2ccc3nncn3n2)CC1)NC1CCCCC1,14.04
14,Cn1nc(Cn2ccnc2)c2c1CN(C(=O)c1ccc[nH]1)C2,-17.57
15,CN(C)C(C(=O)N1CC(Oc2ccccc2F)C1)c1ccc(F)cc1 (configuration not stated),10.57
16,CC(C)CN1CCc2[nH]cnc2C12CCN(C(=O)c1cncn1C)CC2,-0.9954
17,O=C1CCN(C(=O)C2(c3ccc(Br)cc3)CC2)CCN1,3.303
18,CCNC(=O)N1CCCCC1CCO (configuration not stated),-12.11
19,COCCN1CCC2(CC1)CC(Nc1ccc(C)nn1)CO2.O=C(O)C(F)(F)F (configuration not stated),-23.59
20,Cc1ccnc(Cn2cc(-c3cccc(C(C)N(C)C)c3)nn2)c1 (configuration not stated),12.93
21,CC(C)(C)NC(=O)CN1CCCN(c2ccc(C#N)cn2)CC1,24.81
22,CC(C)(C)c1c[nH]c([C@@H]2COCCN2C2CCC2)n1,-8.065
23,Br.Cn1cc(CN2CCC(c3cc(COc4cccc(Cl)c4)[nH]n3)C2)cn1 (configuration not stated),108.1
24,CCc1c(C)nc2cc(C3CCN(Cc4ccccc4F)C3)nn2c1O (configuration not stated),-15.15
25,CNS(=O)(=O)CC(=O)N(Cc1ccccc1)c1ccc(C)cc1,-6.093
26,Cc1cc(N(Cc2cccnc2)C2CC2)n2nc(C(F)(F)F)nc2n1,19.73

row,Structure (SMILES),Percent Effect [%]
1,CC1CN(CC(=O)NCc2cccs2)CCN1c1nccs1 (configuration not stated),105.4
2,CC1CCCN(CCNC(=O)c2ccn(-c3ccc(F)cc3)n2)C1 (configuration not stated),89.11
3,Cn1cc(-c2ccc(C3CCCCN3Cc3cccnc3)cn2)cn1 (configuration not stated),97.17
4,Cc1cccc(N2CCN(CC(=O)N3CCCC(N(C)C)CC3)CC2)c1 (configuration not stated),-50.72
5,Cc1cc(S(=O)(=O)N2CCCc3ccc(F)cc32)sc1C(=O)O,-10.9
6,COCc1nc2ncc3c(=O)n(-c4ccc(OC)cc4)ccc3n2n1,103.2
7,CCC(C)N(Cc1sccc1C)C(=O)c1ccc(S(C)(=O)=O)cc1 (configuration not stated),114.6
8,CCOC(=O)N1[C@@H](c2ccco2)[C@@H](C(=O)O)C[C@]12CCCCNC2=O,122.2
9,Cc1nc(CN2CCCC2c2ccsc2)nc2ccccc12 (configuration not stated),1.892
10,COCc1cnc2n1CCN(C1CCCC1)C2C.O=C(O)C(F)(F)F (configuration not stated),11.21
11,O=c1[nH]c2c(c(=O)n1C1CCCCC1)CCC2Nc1ccccc1 (configuration not stated),-8.343
12,COCCO[C@H]1COCCN(Cc2ccc(OC)cc2)C1,-5.552
13,Fc1ccc(OCC2CCCO2)c(NCc2noc(C3CC3)n2)c1 (configuration not stated),2.456
14,COc1ccc2nc(O)c(CN(C)Cc3ncc[nH]3)cc2c1,-3.339
15,CN(C)C(C(=O)NC1(CO)CCCC1)c1ccc(F)cc1 (configuration not stated),-4.7
16,Cn1nc(COCC2CC2)c2c1CN(C(=O)c1ccno1)CC2.O=C(O)C(F)(F)F,-4.068
17,CCn1nnc(NCc2cc(Br)cc(Br)c2OC)n1,107.9
18,CSc1cc(CNC(=O)CCOc2ccccc2C)ccn1,2.605
19,Cc1c[nH]c(CN2CCCCC2CCc2cccc(O)c2)c(C)c1=O (configuration not stated),11.94
20,O=C(CCc1nc(Cl)n[nH]1)N1CCC2(CCCNC2=O)C1 (configuration not stated),7.017
21,COCC(=O)NCc1cccc(Br)c1,-15.74
22,CCn1cnnc1CNC(=O)N(C)Cc1ccc2c(c1)OCO2,127.8
23,CS(=O)(=O)NCc1cc2n(n1)CCCN(Cc1ccc(Cl)s1)C2,7.385
24,CC(NC(=O)NC1CCN(Cc2ccncc2)CC1)c1ccccc1F (configuration not stated),-8.351
25,COCC1CN(Cc2cccnc2)Cc2nnn(CC3CC3)c21.O=C(O)C(F)(F)F.O=C(O)C(F)(F)F (configuration not stated),-2.73
26,COc1ccccc1N1CCN(C(=O)c2ccoc2)CC1,4.438

row,Structure (SMILES),Percent Effect [%]
1,Cn1ccc(C(=O)NCc2ccccc2CN2CCCC2)cc1=O,88.78
2,O=C(c1cc(C2CC2)on1)N1CCC(Oc2ncccc2Cl)CC1,9.581
3,CC(=O)N(Cc1noc(C2CC2)n1)C1CCN(Cc2cccnc2)C1 (configuration not stated),56.34
4,CO[C@H]1CC[C@H]2[C@H]1OCCN2C(=O)CCOc1ccccc1,104.1
5,O=C(O)[C@@H]1CN(C(=O)c2ccc(Cl)cc2)C[C@H]1c1cccc(F)c1,111.8
6,Fc1ccc(CNc2ccccc2Cn2cncn2)cc1,-15.58
7,CCc1nc(CC)n(CC(=O)N(CC)CC)n1,-1.582
8,O=C(NCCN1CCCC(CO)C1)c1ccc2scnc2c1 (configuration not stated),-0.5362
9,O=C(NC[C@]1(O)CN(Cc2ccccc2F)C[C@H]1O)c1cscn1,81.64
10,CCOCCN1CCN(CCC(=O)N2CCCCC2)CC1C (configuration not stated),-8.269
11,Cc1noc(C)c1CSc1nc(=O)ccn1C(C)C,-1.27
12,COc1ccccc1OCC(=O)N1C[C@@H]2CN(C)CCO[C@@H]2C1.O=C(O)C(F)(F)F,-10.13
13,CC(=O)N1CCCC1C(=O)NCCOc1ccc(C(C)C)cc1 (configuration not stated),97.98
14,Cc1nnc(SC2CCN(c3sccc3C#N)C2=O)[nH]1 (configuration not stated),106.7
15,COc1ccccc1NC(=O)NCc1cn[nH]c1,15.69
16,CN1CCCCC1Cc1nc2c(cc1C(N)=O)CCC2 (configuration not stated),-3.187
17,Cc1ccc(O[C@@H]2C[C@H]3CN(Cc4nccn4C)CCN3C2)cc1.O=C(O)C(F)(F)F.O=C(O)C(F)(F)F,-3.373
18,O=C(CN1C(=O)CCC1=O)N1CCOCC1,-0.7877
19,CN1CCCC(c2nccnc2-c2cccc(Cl)c2)C1 (configuration not stated),117.7
20,CCN(C(=O)CCn1cccn1)C1CC1,0.4672
21,CCc1cnc(N2CC[C@H]3[C@@H]2CCC(=O)N3CC2CCOCC2)nc1.O=C(O)C(F)(F)F,-1.93
22,CCCN1CCC(N2CCC(Cn3cc(C4CC4)nn3)CC2)CC1,-14.8
23,O=C(NCCN1CCC(c2cccs2)CC1)Nc1cccs1,-15.35
24,O=C([C@H]1CCCO1)N1CCC2(CCCN(CCOc3ccccc3)C2)C1 (some centres not stated),105.8
